# Source: PubChem BioAssay
# Where “and” joins values, the source holds several entries; their conditions need not be identical. Identical values can stand only once. More than one record can exist for a structure, and the calls need not agree. Calls of active or inactive are those of the source.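 How the source made its calls, unless noted: active means compounds whose cell count with miR-34 switched on is under 0.7 times the count with it off; inactive means the rest.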
# Experiments:
# [1] = Wnt pathway potentiators raising nuclear beta-catenin – imaging, WNT3A-conditioned medium, mouse C2C12, NPC library, primary screen (AID 1117326; in the data active means nuclear beta-catenin stimulation mostly above about 4.2%, no sharp cut-off; inactive means mostly below about 10%); settings: stronger effect = higher value
# [2] = stimulators of insulin release from INS-1E, primary screen, cell-based, 5 mM glucose, NPC library (AID 1117329;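 active means compound raises insulin release from rat beta cells at 5 mM glucose, no numeric limit stated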); settings: rat INS-1E insulin secretion, at 10 µM, stronger effect = higher value
# [3] = growth inhibition of GSK3B-pretreated HCT116 cells – cell-based, CellTiter-Glo, 0.2 to 20 µM (AID 1117336;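 active means compounds lowering colon cancer cell viability after pretreatment blocking the GSK3B kinase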); settings: HCT116 viability after GSK3B inhibitor, at 20 µM, stronger effect = higher value
# [4] = inhibition of endothelial tube formation, primary screen, imaging, VEGF stimulated, CD31 staining, tube area, NPC library (AID 1117340;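 active means compound that reduces growth-factor-driven endothelial tube area in a mixed cell culture, no cutoff stated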); settings: VEGF-stimulated ADSC/ECFC co-culture, at 10 µM, stronger effect = higher value
# [5] = GLP1 release stimulators, primary, NCI-H716, NPC library (AID 1117341;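 active means compound raises GLP1 secretion from the human gut endocrine cells, with no numeric limit stated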); settings: NCI-H716 cells, at 10 µM, stronger effect = higher value
# [6] = HCT116 colon cancer cell growth inhibition, primary screen, CellTiter-Glo luminescence, NPC library (AID 1117342;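 active means compounds that lower survival of HCT116 colon cancer cells in the luminescence readout, no numeric limit stated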); settings: at 20 µM (top of the series)
# [7] = reduced SW480 viability measured with CellTiter-Glo, NPC library, primary (AID 1117343;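 active means compounds that lower viability of the colon cancer cells in the luminescence readout, with no numeric limit stated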); settings: CellTiter-Glo luminescence; at 20 µM (top of the series)
# [8] = NPC library primary testing for decreased DLD-1 cell viability via CellTiter-Glo (AID 1117346;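 active means compounds that lower survival of DLD-1 colon cancer cells in the luminescence readout, no cutoff given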); settings: DLD-1 viability, CellTiter-Glo luminescence; at 20 µM (top of the series)
# [9] = target: 6-phosphogluconate dehydrogenase, decarboxylating (Homo sapiens) (UniProt P52209); experiment: inhibition of human phosphogluconate dehydrogenase – biochemical, recombinant enzyme, NADPH absorbance, primary screen (AID 1159550;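 active means at least 20% inhibition of 6-phosphogluconate dehydrogenase activity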); settings: recombinant 6PGD, NADPH absorbance 341 nm; at 10 µM; stronger effect = higher value
# [10] = EMT-state selective cytotoxicity in co-culture – imaging, PC-3E GFP, TEM4-18 mCherry, primary screen (AID 1345086;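 active means compounds killing one labelled cell type while sparing the other, by normalised counts and ratio limits, not self-fluorescent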;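 on all read-outs here: cells exposed to compound for 72 h before imaging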;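 on red/green cell ratio (normalised): normalised mesenchymal count divided by normalised epithelial count so high means epithelial killing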); settings: PC-3E GFP / TEM4-18 mCherry co-culture, imaging cell counts, at 1 µM; for red/green cell ratio (normalised): actives lie on both sides
# [11] = viability loss with induced miR-34 in A549 – imaging, A549 dox-inducible miR-34, nuclei and caspase counts, primary screen (AID 1347080); settings: A549 miR-34 inducible, Hoechst nuclei count, 48 h
# [12] = MELAS cybrid and Rieske KO viability enhancers – cell-based, MELAS cybrids, Rieske KO mouse fibroblasts, CellTiter-Glo, primary screen (AID 1508586;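 active means mean z-score across replicates of 1.96 or higher in either the MELAS or the Rieske mutant cell line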;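 further: z relative to plate mean and SD of compound and empty wells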); settings: low glucose
# [13] = target: NAD(+) hydrolase SARM1 (Homo sapiens) (UniProt Q6SZW1); experiment: blocking NAD cleavage by SARM1 SAM-TIR – cell lysate, NAD-Glo luminescence (AID 1508614;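 active means compound whose remaining NAD level is above about 45 nM, limit read from the data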); settings: SAM-TIR HEK293T lysate NADase, at 1 µM, stronger effect = higher value
# [14] = galactose survival enhancers in mitochondrial complex I cybrids – cell-based, galactose medium, ATP luminescence, primary screen (AID 1645843;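 active means z-score of at least 1.8 in each of two replicates, scored against plate mean and spread of sample wells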;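 further: positive z means more ATP and so rescue of galactose-driven cybrid death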); settings: complex I mutant cybrid cells, 72 h, stronger effect = higher value
# [15] = yeast 75Q aggregation reduction – 75Q-TubU reporter (AID 1593); settings: Yeast 75Q polyglutamine aggregation reporter
# [16] = blockers of cytochrome c efflux from mitochondria – biochemical, purified mitochondria (AID 1603); settings: stronger effect = lower value;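 further: mouse liver mitochondria challenged with calcium chloride; signal normalized to the plate average as 100%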
# [17] = polyglutamine aggregate formation blockers (AID 1604); settings: polyglutamine-induced protein aggregation inhibition assay; stronger effect = higher value; tested at 2.5 µM
# [18] = P. berghei load reduction in hepatocytes – cell-based, HepG2, luciferase luminescence, HepG2 viability, primary screen (AID 624349; in the data active means parasite load remaining mostly below about 12%, no sharp cut-off; inactive means mostly above about 10%;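 further: 100% = mean of DMSO negative control wells on the same plate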); settings: P. berghei liver stage in HepG2, luciferase luminescence, concentration not given here; parasite load remaining: stronger effect = lower value; viability: measured here: HepG2 viability without parasites
# [19] = test system: Aerobactin synthetase IucA (Klebsiella pneumoniae hvKP1); experiment: IucA enzyme inhibition, primary screen, biochemical, Spectrum library (AID 1346200; call rule not given here;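 further: 100% = wells without compound and 0% = wells lacking enzyme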); settings: malachite green pyrophosphate, A620, at 8 µM, stronger effect = lower value
# [20] = target: Mitogen-activated protein kinase 7 (Homo sapiens) (UniProt Q13164); experiment: Gal4-ERK5 driven luciferase induction – cell-based, HTS, primary screen (AID 1508626;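 active means luciferase signal above three times the same-plate solvent-only control wells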;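 further: luciferase driven by Gal4-ERK5 fusion binding five Gal4 sites before minimal TATA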); settings: HeLa Gal4-ERK5 transactivation, 18 h, at 5 µM, stronger effect = higher value
# [21] = measured here: epithelial PC-3E GFP cell survival
# [22] = measured here: mesenchymal TEM4-18 mCherry cell survival
# [23] = measured here: relative caspase fold change +Dox/-Dox
# [24] = measured here: total cells with miR-34 induction, stronger effect = lower value
# [25] = measured here: total cells without miR-34 induction
# [26] = MELAS cybrid survival, CellTiter-Glo 48 h, stronger effect = higher value
# [27] = Rieske KO mouse fibroblast survival, CellTiter-Glo 72 h
# Chain of 6-phosphogluconate dehydrogenase, decarboxylating (Homo sapiens) (P52209 whole entry, looked up): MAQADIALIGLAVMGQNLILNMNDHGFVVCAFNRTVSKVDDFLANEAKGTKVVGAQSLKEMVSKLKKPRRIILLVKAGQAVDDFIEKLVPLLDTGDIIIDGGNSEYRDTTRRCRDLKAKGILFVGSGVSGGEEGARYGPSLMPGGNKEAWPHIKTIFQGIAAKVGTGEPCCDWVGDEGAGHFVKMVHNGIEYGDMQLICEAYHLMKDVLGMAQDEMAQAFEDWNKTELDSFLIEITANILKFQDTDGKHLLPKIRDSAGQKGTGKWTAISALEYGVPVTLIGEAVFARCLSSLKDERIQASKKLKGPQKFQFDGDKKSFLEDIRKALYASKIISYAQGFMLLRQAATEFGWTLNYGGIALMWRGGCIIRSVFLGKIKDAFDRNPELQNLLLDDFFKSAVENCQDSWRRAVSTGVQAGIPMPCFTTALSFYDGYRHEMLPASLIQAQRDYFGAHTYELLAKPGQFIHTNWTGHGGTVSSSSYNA
# Chain of NAD(+) hydrolase SARM1 (Homo sapiens) (Q6SZW1 whole entry, looked up): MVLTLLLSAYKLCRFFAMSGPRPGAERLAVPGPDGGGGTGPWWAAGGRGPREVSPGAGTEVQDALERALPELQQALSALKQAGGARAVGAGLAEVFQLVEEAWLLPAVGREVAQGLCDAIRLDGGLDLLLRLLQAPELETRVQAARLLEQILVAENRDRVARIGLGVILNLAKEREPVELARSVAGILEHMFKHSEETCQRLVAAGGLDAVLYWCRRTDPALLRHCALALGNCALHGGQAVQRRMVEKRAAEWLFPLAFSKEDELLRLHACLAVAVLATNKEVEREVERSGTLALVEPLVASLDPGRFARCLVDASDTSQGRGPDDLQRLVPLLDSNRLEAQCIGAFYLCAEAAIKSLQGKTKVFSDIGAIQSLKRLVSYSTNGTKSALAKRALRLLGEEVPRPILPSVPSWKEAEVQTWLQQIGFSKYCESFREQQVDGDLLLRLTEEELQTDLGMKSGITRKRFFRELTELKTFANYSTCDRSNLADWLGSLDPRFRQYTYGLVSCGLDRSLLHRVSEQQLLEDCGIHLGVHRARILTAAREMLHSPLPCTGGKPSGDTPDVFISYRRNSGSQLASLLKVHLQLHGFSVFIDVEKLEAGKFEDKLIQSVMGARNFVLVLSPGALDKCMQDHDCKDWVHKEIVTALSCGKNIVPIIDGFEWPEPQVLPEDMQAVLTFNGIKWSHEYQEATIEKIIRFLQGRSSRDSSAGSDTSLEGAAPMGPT
# Chain of Mitogen-activated protein kinase 7 (Homo sapiens) (Q13164 whole entry, looked up, the tested form may be a part): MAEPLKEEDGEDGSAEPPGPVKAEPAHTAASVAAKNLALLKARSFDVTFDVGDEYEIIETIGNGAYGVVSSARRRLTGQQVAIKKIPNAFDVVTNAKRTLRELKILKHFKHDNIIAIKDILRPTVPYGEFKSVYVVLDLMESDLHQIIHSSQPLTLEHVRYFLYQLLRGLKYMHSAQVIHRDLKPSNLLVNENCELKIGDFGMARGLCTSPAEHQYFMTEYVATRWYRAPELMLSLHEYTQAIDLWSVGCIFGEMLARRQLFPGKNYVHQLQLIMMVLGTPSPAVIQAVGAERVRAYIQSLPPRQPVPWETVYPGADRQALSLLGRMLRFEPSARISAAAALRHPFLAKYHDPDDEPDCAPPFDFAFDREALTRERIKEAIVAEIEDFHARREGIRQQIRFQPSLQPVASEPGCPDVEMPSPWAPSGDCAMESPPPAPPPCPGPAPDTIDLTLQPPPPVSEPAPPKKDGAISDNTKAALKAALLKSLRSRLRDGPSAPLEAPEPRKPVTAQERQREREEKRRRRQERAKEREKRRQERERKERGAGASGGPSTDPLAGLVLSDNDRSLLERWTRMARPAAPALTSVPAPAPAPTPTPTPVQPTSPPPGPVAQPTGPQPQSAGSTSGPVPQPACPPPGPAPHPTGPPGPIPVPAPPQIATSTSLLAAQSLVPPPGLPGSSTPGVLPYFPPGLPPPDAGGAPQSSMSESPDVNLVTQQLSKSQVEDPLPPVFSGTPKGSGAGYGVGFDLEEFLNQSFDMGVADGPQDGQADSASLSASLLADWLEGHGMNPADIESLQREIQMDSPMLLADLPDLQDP
compound,measurement,setting,value
CN1C(=S)CN=C(c2ccccc2)c2cc(Cl)ccc21,nuclear beta-catenin stimulation,[1]; at 10 µM,-0.4% (inactive)
same,nuclear beta-catenin stimulation,"[1]; stimulation, at 2 µM",3.4%
same,insulin secretion stimulation,[2],1.75% (inactive)
same,viability decrease,[3],65.8% (active)
same,tube area decrease,[4],6.8% (inactive)
same,GLP1 secretion stimulation,[5],1.6% (inactive)
same,inhibition of viability,[6],50.3% (active)
same,viability decrease (inhibition),[7],77.5% (active)
same,viability decrease (inhibition),[8],32.7% (inactive)
O=C(O)c1nn(Cc2ccc(Cl)cc2Cl)c2ccccc12,nuclear beta-catenin stimulation,[1]; at 10 µM,1.4% (inactive)
same,nuclear beta-catenin stimulation,"[1]; stimulation, at 2 µM",4.8%
same,insulin secretion stimulation,[2],4.2% (inactive)
same,viability decrease,[3],31.1% (inactive)
same,tube area decrease,[4],-29.5% (inactive)
same,GLP1 secretion stimulation,[5],4.9% (inactive)
same,inhibition of viability,[6],19.6% (inactive)
same,viability decrease (inhibition),[7],24.5% (inactive)
same,viability decrease (inhibition),[8],3.6% (inactive)
same,inhibition,[9],4.63% (inactive)
same,red/green cell ratio (normalised),[10],0.98 (inactive)
same,normalised cell number,[10]; [21],0.85
same,normalised cell number,[10]; [22],0.83
same,fold change,[11]; stronger effect = lower value,1.1 (inactive) and 0.951 (inactive) and 0.966 (inactive)
same,fold change,[11]; [23],0.953 and 0.659 and 0.627
same,cell count,[11]; [24],10200 and 7460 and 7860
same,cell count,[11]; [25],9270 and 7840 and 8130
same,z-score,[12]; [26],-0.0995 (inactive)
same,z-score,[12]; [27],-0.0829
same,remaining NAD,[13],10 nM (inactive)
same,z-score,[14],2.35 (active) and 0.985 (inactive)
C[C@@H]1C[C@@H]([C@H](O)CC2CC(=O)NC(=O)C2)C(=O)[C@@H](C)C1,score,[15],0.04
same,cytochrome c release ratio,[16],1.07
same,inhibition of aggregation,[17],91.3%
same,parasite load remaining,[18],-0.1% (active) and 5.12% (inactive) and 0% (inactive)
same,viability,[18],87.3% and 76.3% and 87.1%
same,nuclear beta-catenin stimulation,[1]; at 10 µM,28.9% (inactive)
same,nuclear beta-catenin stimulation,"[1]; stimulation, at 2 µM",25.8%
same,insulin secretion stimulation,[2],-1% (inactive)
same,viability decrease,[3],88.7% (active)
same,tube area decrease,[4],103% (active)
same,GLP1 secretion stimulation,[5],-4.7% (inactive)
same,inhibition of viability,[6],78.7% (active)
same,viability decrease (inhibition),[7],68.4% (active)
same,viability decrease (inhibition),[8],67.6% (active)
same,inhibition,[9],-13.3% (inactive)
same,red/green cell ratio (normalised),[10],0.97 (inactive)
same,normalised cell number,[10]; [21],0.98
same,normalised cell number,[10]; [22],0.96
same,activity remaining,[19],112% (inactive)
same,fold change,[11]; stronger effect = lower value,1.05 (inactive) and 0.852 (inactive)
same,fold change,[11]; [23],1.03 and 1.84
same,cell count,[11]; [24],2100 and 2650
same,cell count,[11]; [25],1990 and 3110
same,z-score,[12]; [26],-0.121
same,z-score,[12]; [27],4.57
same,remaining NAD,[13],10 nM (inactive)
same,luciferase signal,[20],20 AU (inactive)
CC(C)(C)NCC(O)c1ccccc1Cl (stereo not given),score,[15],1.29
same,cytochrome c release ratio,[16],0.96
same,inhibition of aggregation,[17],72.5%
same,parasite load remaining,[18],85.5% (inactive) and 23.5% (inactive)
same,viability,[18],91.9% and 68.5%
same,nuclear beta-catenin stimulation,[1]; at 10 µM,-0.7% (inactive)
same,nuclear beta-catenin stimulation,"[1]; stimulation, at 2 µM",-0.7%
same,insulin secretion stimulation,[2],-1.2% (inactive)
same,viability decrease,[3],-32.4% (inactive)
same,tube area decrease,[4],5.2% (inactive)
same,GLP1 secretion stimulation,[5],0.9% (inactive)
same,inhibition of viability,[6],-0.17% (inactive)
same,viability decrease (inhibition),[7],-2.1% (inactive)
same,viability decrease (inhibition),[8],-14.4% (inactive)
same,inhibition,[9],14% (inactive)
same,red/green cell ratio (normalised),[10],0.9 (inactive)
same,normalised cell number,[10]; [21],1.07
same,normalised cell number,[10]; [22],0.97
same,activity remaining,[19],102% (inactive)
same,fold change,[11]; stronger effect = lower value,0.985 (inactive) and 0.856 (inactive)
same,fold change,[11]; [23],1.26 and 1.33
same,cell count,[11]; [24],10200 and 9170
same,cell count,[11]; [25],10400 and 10700
same,z-score,[12]; [26],-0.495 (inactive) and -0.187 (inactive)
same,z-score,[12]; [27],0.0224 and -0.446
same,remaining NAD,[13],10 nM (inactive)
same,luciferase signal,[20],24 AU (inactive)
same,z-score,[14],0.29 (inactive) and 0.245 (inactive)
